Data on 23 compounds can be found in the supplement of paper PMC7411640.

The assay relates to MDA-MB-468. Kind of assay: phospho-S6 immunofluorescence (DAPI-normalised), per-plate z-score; higher = higher phospho-S6 signal (less pathway suppression). The following applies: 24 h. The procedure:
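GPCR-targeted compound library (MedChemExpress HY-L006) tested on MDA-MB-468 PTEN-null TNBC cells in 384-well plates at 0.1, 1 or 10 uM, combined with vehicle, GDC0941 450 nM or lapatinib 1 uM, for 24 h. Phospho-S6 (S240/244) immunofluorescence normalised to DAPI and expressed as a per-plate z-score; values are the mean of biological triplicates.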

Where a name gives a salt, the structure may show the parent alone.

For the compound `CN(C)CCCN1c2ccccc2Sc2ccccc21` [Promazine (hydrochloride)] (compound 10 µM), the “phospho-S6 immunofluorescence (z-score)” value is, setting by setting: (co-treatment: GDC0941 450 nM) -0.07; (co-treatment: lapatinib 1 uM) -1.25; (co-treatment: vehicle) 0.4.

Regarding `COc1ccccc1N1CCN(CCCCN2C(=O)c3ccccc3C2=O)CC1` [NAN-190 (hydrobromide)] (compound 10 µM), the “phospho-S6 immunofluorescence (z-score)” value was 0.76 (co-treatment: GDC0941 450 nM), -0.29 (co-treatment: lapatinib 1 uM) and 0.19 (co-treatment: vehicle).

Take `c1ccc2c(c1)CCCC2C1=NCCN1` (centres undefined) [Tetrahydrozoline (hydrochloride)] (compound 10 µM): the “phospho-S6 immunofluorescence (z-score)” value reads like this: (co-treatment: GDC0941 450 nM) 0.32; (co-treatment: lapatinib 1 uM) 0.87; (co-treatment: vehicle) 0.75.

For the compound `C[C@@H](OC[C@@]1(c2ccccc2)CC[C@]2(CCC(=O)N2)CN1)c1cc(C(F)(F)F)cc(C(F)(F)F)c1` [Rolapitant] (compound 10 µM), the “phospho-S6 immunofluorescence (z-score)” value (co-treatment: GDC0941 450 nM) was -4.35, the “phospho-S6 immunofluorescence (z-score)” value (co-treatment: lapatinib 1 uM) was -3.8 and the “phospho-S6 immunofluorescence (z-score)” value (co-treatment: vehicle) is -0.65.

Regarding `C[C@H](N)[C@H](O)c1cccc(O)c1` [Metaraminol (tartrate)] (compound 10 µM), the “phospho-S6 immunofluorescence (z-score)” value (co-treatment: GDC0941 450 nM) came out at 0.64, the “phospho-S6 immunofluorescence (z-score)” value (co-treatment: lapatinib 1 uM) was 0.89 and the “phospho-S6 immunofluorescence (z-score)” value (co-treatment: vehicle) amounted to 0.73.

`Clc1ccc2c(c1)N=C(N1CCNCC1)c1ccccc1N2` [N-Desmethylclozapine] (compound 10 µM): the “phospho-S6 immunofluorescence (z-score)” value by setting is: (co-treatment: GDC0941 450 nM) -0.56; (co-treatment: lapatinib 1 uM) -3.16; (co-treatment: vehicle) -0.88.

Consider `CN1C2CCCC1CC(NC(=O)c1nn(C)c3ccccc13)C2` (centres undefined) [Granisetron (Hydrochloride)] (compound 10 µM), for which the “phospho-S6 immunofluorescence (z-score)” value (co-treatment: GDC0941 450 nM) was found to be 1.08, the “phospho-S6 immunofluorescence (z-score)” value (co-treatment: lapatinib 1 uM) was determined as 0.62 and the “phospho-S6 immunofluorescence (z-score)” value (co-treatment: vehicle) is -0.01.

Regarding `CC#C[C@]1(O)CC[C@H]2[C@@H]3CCC4=CC(=O)CCC4=C3[C@@H](c3ccc(N(C)C)cc3)C[C@@]21C` [Mifepristone] (compound 10 µM), the “phospho-S6 immunofluorescence (z-score)” value by setting is: (co-treatment: GDC0941 450 nM) -2.47; (co-treatment: lapatinib 1 uM) 1.14; (co-treatment: vehicle) -0.01.

For the compound `CC(C)N(CCCCOCC(=O)O)c1cnc(-c2ccccc2)c(-c2ccccc2)n1` (compound 10 µM), the “phospho-S6 immunofluorescence (z-score)” value (co-treatment: GDC0941 450 nM) turned out to be 1.34, the “phospho-S6 immunofluorescence (z-score)” value (co-treatment: lapatinib 1 uM) is 1.89 and the “phospho-S6 immunofluorescence (z-score)” value (co-treatment: vehicle) was 0.56.

For `CCCCCN(CCCOC)C(=O)C(CCC(=O)O)NC(=O)c1ccc(Cl)c(Cl)c1` (centres undefined) [Loxiglumide] (compound 10 µM), the “phospho-S6 immunofluorescence (z-score)” value runs as follows: (co-treatment: GDC0941 450 nM) 0.5; (co-treatment: lapatinib 1 uM) 0.64; (co-treatment: vehicle) 0.51.

In the case of `CC(C)NCC(O)COc1cccc2ccccc12` (centres undefined) [Propranolol (hydrochloride)] (compound 10 µM), the “phospho-S6 immunofluorescence (z-score)” value (co-treatment: GDC0941 450 nM) is 0.53, the “phospho-S6 immunofluorescence (z-score)” value (co-treatment: lapatinib 1 uM) stood at 0.73 and the “phospho-S6 immunofluorescence (z-score)” value (co-treatment: vehicle) was found to be 0.21.

Turning to `C[C@H](Cc1cc2c(c(C(N)=O)c1)N(CCCO)CC2)NCCOc1ccccc1OCC(F)(F)F` [Silodosin] (compound 10 µM), the “phospho-S6 immunofluorescence (z-score)” value reads like this: (co-treatment: GDC0941 450 nM) -0.57; (co-treatment: lapatinib 1 uM) -0.02; (co-treatment: vehicle) 0.57.

`CCCc1c2oc(C(=O)O)cc(=O)c2cc2c(=O)cc(C(=O)O)n(CC)c12` [Nedocromil] (compound 10 µM): the “phospho-S6 immunofluorescence (z-score)” value reads like this: (co-treatment: GDC0941 450 nM) -0.69; (co-treatment: lapatinib 1 uM) -0.48; (co-treatment: vehicle) -1.01.

`COc1cc2nc(C3CC3)nc(N3CCN(c4ccccc4OC)CC3)c2cc1OC` (compound 10 µM): the “phospho-S6 immunofluorescence (z-score)” value is, setting by setting: (co-treatment: GDC0941 450 nM) -1.77; (co-treatment: lapatinib 1 uM) -0.08; (co-treatment: vehicle) 0.05.

On to `CC(C)OC(=O)CCC/C=C\C[C@@H]1[C@@H](CC[C@@H](O)CCc2ccccc2)[C@H](O)C[C@@H]1O` [Latanoprost] (compound 10 µM), for which the “phospho-S6 immunofluorescence (z-score)” value reads like this: (co-treatment: GDC0941 450 nM) 0.61; (co-treatment: lapatinib 1 uM) -0.08; (co-treatment: vehicle) -0.18.

For `CCNC(=O)[C@@H]1CCCN1C(=O)[C@H](CCCNC(=N)N)NC(=O)[C@H](CC(C)C)NC(=O)[C@@H](COC(C)(C)C)NC(=O)[C@H](Cc1ccc(O)cc1)NC(=O)[C@H](CO)NC(=O)[C@H](Cc1c[nH]c2ccccc12)NC(=O)[C@H](Cc1cnc[nH]1)NC(=O)[C@@H]1CCC(=O)N1` [Buserelin (Acetate)] (compound 10 µM), the “phospho-S6 immunofluorescence (z-score)” value (co-treatment: GDC0941 450 nM) is 0.78, the “phospho-S6 immunofluorescence (z-score)” value (co-treatment: lapatinib 1 uM) is 0.63 and the “phospho-S6 immunofluorescence (z-score)” value (co-treatment: vehicle) amounted to 0.53.

In the case of `CC[N+](CC)(CC)CCOc1cccc(OCC[N+](CC)(CC)CC)c1OCC[N+](CC)(CC)CC` [Gallamine Triethiodide] (compound 10 µM), the “phospho-S6 immunofluorescence (z-score)” value was 0.5 (co-treatment: GDC0941 450 nM), -0.13 (co-treatment: lapatinib 1 uM) and 0.47 (co-treatment: vehicle).

On to `N=C(N)NCCC[C@H](NC(=O)[C@H](Cc1ccccc1)NC(=O)[C@@H]1CCCN1C(=O)[C@H](CO)NC(=O)[C@H](Cc1ccccc1)NC(=O)CNC(=O)[C@@H]1CCCN1C(=O)[C@@H]1CCCN1C(=O)[C@@H](N)CCCNC(=N)N)C(=O)O` [Bradykinin] (compound 10 µM), for which the “phospho-S6 immunofluorescence (z-score)” value reads like this: (co-treatment: GDC0941 450 nM) -0.14; (co-treatment: lapatinib 1 uM) 0.5; (co-treatment: vehicle) -0.36.

Take `CCCSc1nc(N[C@@H]2C[C@H]2c2ccc(F)c(F)c2)c2nnn([C@@H]3C[C@H](OCCO)[C@@H](O)[C@H]3O)c2n1` [Ticagrelor] (compound 10 µM): the “phospho-S6 immunofluorescence (z-score)” value (co-treatment: GDC0941 450 nM) was -1.29, the “phospho-S6 immunofluorescence (z-score)” value (co-treatment: lapatinib 1 uM) turned out to be 0.02 and the “phospho-S6 immunofluorescence (z-score)” value (co-treatment: vehicle) worked out at 1.13.

As for `Cc1cccn2c(=O)c(-c3nnn[nH]3)cnc12` [Pemirolast (potassium)] (compound 10 µM), the “phospho-S6 immunofluorescence (z-score)” value is, setting by setting: (co-treatment: GDC0941 450 nM) -0.3; (co-treatment: lapatinib 1 uM) -0.65; (co-treatment: vehicle) -1.33.

Turning to `O=C(N[C@@H]1CC[C@@H](c2cccc(F)c2F)CN(CC(F)(F)F)C1=O)N1CCC(n2c(=O)[nH]c3ncccc32)CC1` (compound 10 µM), the “phospho-S6 immunofluorescence (z-score)” value was 0.18 (co-treatment: GDC0941 450 nM), 0.53 (co-treatment: lapatinib 1 uM) and -0.42 (co-treatment: vehicle).

For `O=S(=O)(c1ccccc1)c1cnc2c(N3CCNCC3)cccc2c1` (compound 10 µM), the “phospho-S6 immunofluorescence (z-score)” value is 0.13 (co-treatment: GDC0941 450 nM), -2.25 (co-treatment: lapatinib 1 uM) and 0.76 (co-treatment: vehicle).

As for `Cc1ccc(N(CC2=NCCN2)c2cccc(O)c2)cc1` [Phentolamine (mesylate)] (compound 10 µM), the “phospho-S6 immunofluorescence (z-score)” value (co-treatment: GDC0941 450 nM) is -0.17, the “phospho-S6 immunofluorescence (z-score)” value (co-treatment: lapatinib 1 uM) was found to be 1.1 and the “phospho-S6 immunofluorescence (z-score)” value (co-treatment: vehicle) was -0.58.
